# Bioassay records from PubChem BioAssay.
# TDP1 cell noCPT – qHTS for Inhibitors of human tyrosyl-DNA phosphodiesterase 1 (TDP1): qHTS in cells in absence of CPT; DT40 Tdp1-/- hTDP1 cells, no CPT, ATP luminescence, 48 h; 420,000 tested, 15% active; Potency, µM (doses to about 46.2 µM), without a hit: top-dose activity change, negative = growth inhibition, hits mostly inhibitors; AID 686978, 2013; further: potency means the concentration at half of the fitted maximal effect; nearly all actives have a fitted effect of over 55% in size
#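 No-CPT arm: Tdp1-/-;hTDP1 DT40 cells (400/well) plus compounds, incubated ≥48 hr at 37 °C. Readout CellTiter-Glo luminescence.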
# DT40 TDP1 CPT – qHTS for Inhibitors of human tyrosyl-DNA phosphodiesterase 1 (TDP1): qHTS in cells in presence of CPT. AID 686979, 2013. 420,000 tested, 12% active. chicken DT40 Tdp1-/-;hTDP1 cells + 20 nM CPT, ATP luminescence, 48 h. Potency, µM (series often up to 46.2 µM), inactives show at the top dose activity change, negative = growth inhibition, hits mostly inhibitors; further: potency means the concentration at half of the fitted maximal effect; nearly all actives have a fitted effect of over 55% in size
#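 Chicken DT40 Tdp1-/- cells complemented with human TDP1, 400 cells/well, exposed to compounds plus 20 nM camptothecin for at least 48 h at 37 C; viability read as ATP content by CellTiter-Glo luminescence.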
# IL-1B inflam inh – qHTS for Inhibitors of Inflammasome Signaling: IL-1-beta AlphaLISA Primary Screen. THP-1 LPS/ATP IL-1B secretion, AlphaLISA, 16 h; active compounds read low. activity change, % at 57.5 µM. 360,000 tested, 4.7% active. AID 743279, 2014; in the data active means activity change below about -50%; inconclusive means mostly about -30% to -49%
#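 THP-1 cells pretreated 1 hr with compounds (up to 57.5 uM final), then stimulated with LPS (250 ng/mL final) plus ATP (1.25 mM final); secreted IL-1B measured by AlphaLISA after 16 hr, decreased signal indicating inhibition.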
# HT1080NT lethal – qHTS for induction of synthetic lethality in tumor cells producing 2HG: qHTS for the HT-1080-NT fibrosarcoma cell line. HT-1080-NT fibrosarcoma viability, CellTiter-Glo ATP luminescence, 48 h. Potency, µM (top dose mostly 46.1 µM), inactives show top-dose activity, negative = less viability, hits mostly cytotoxic. 360,000 tested, 1.6% active. AID 686970, 2013;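 further: NT is the 2HG producing partner of a matched IDH1 knockdown line; potency means the concentration at half of the fitted maximal effect; 0% = DMSO-treated cells and -100% = media-only wells without cells; nearly all actives have a fitted effect of over 55% in size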
#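 Viability of the 2HG-overproducing fibrosarcoma line after 48 hours of compound exposure at 37 degrees C was determined by luminescence with CellTiter-Glo, and concentration-effect curves were then fitted and categorized.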
# HT1080 IDH1KD tx – qHTS for induction of synthetic lethality in tumor cells producing 2HG: qHTS for the HT-1080-IDH1KD cell line; HT-1080 IDH1 knockdown viability, ATP luminescence, 48 h; Potency, µM (doses to about 46.1 µM), for inactives: at the highest dose activity, negative = toxicity, actives largely listed as cytotoxic; 360,000 tested, 2% active; AID 686971, 2013;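 further: potency means the concentration at half of the fitted maximal effect; 0% = DMSO wells and -100% = cell-free medium wells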
#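 HT-1080-IDH1KD cells (IDH1 knocked down), 750/well in RPMI with 5% FBS, treated with compound 48 h at 37 degrees C. Viability by CellTiter-Glo luminescence, normalised to DMSO and no-cell wells; concentration-response curves classed.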
# An asterisk follows results filed as active; i = inactive; u = inconclusive; x = not tested or not shown; [ ] = another dose, or the depositor's remark. Only some compounds are listed: those with a hit (about 19% of all), similar ones and a draw of the others. Unless noted, the call rests on the fitted dose curve; in most records, active means well fitted curve in the direction sought with a large enough effect; inconclusive means small, poorly fitted or top-dose-only effect, or another doubt; inactive means no such curve, though single readings can be large; an effect the other way counts as inactive or inconclusive. Unless noted, on the % scale 0 is the no-effect control and ±100 the full control effect.
SMILES,TDP1 cell noCPT,DT40 TDP1 CPT,IL-1B inflam inh,HT1080NT lethal,HT1080 IDH1KD tx
CCN(C(=O)c1ccc2c(=O)n3c(nc2c1)CCCCC3)c1ccccc1C,u,u,18,-3%,14%
Cc1ccc(C(=O)Nc2cccc(C(=O)OCc3cc(=O)n4c5c(sc4n3)CCCC5)c2)cc1,18µM*,u,x,x,x
COCCn1c(SCC(=O)N2CCOCC2)nc2ccccc2c1=O,0%,5%,-9,-2%,6%
O=c1[nH]c2ccc(S(=O)(=O)Nc3ccc(Br)cc3)cc2[nH]1,-4%,-21%,-4,u,u
Cc1c(N(C)S(=O)(=O)c2cccc(C(=O)NC(C)C)c2)c(=O)n(-c2ccccc2)n1C,-12%,-20%,14,20%,27%
CSCC[C@H](NC(=O)c1cc2c([nH]c3ccccc32)c(-c2ccccc2)n1)C(=O)O,2%,2%,4,-4%,-19%
Cc1ccc(S(=O)(=O)NCC(c2ccco2)N2CCN(c3ccccc3F)CC2)cc1 (stereo unspecified),16µM*,u,x,x,x
Cc1cc(=O)[nH]c(SCC(=O)c2ccc(C(C)C)cc2)n1,18µM*,-26%,22,-1%,-9%
COCCCNC(=O)[C@H](Cc1ccccc1)NC(=O)CC[C@H]1O[C@@H](n2ccc(=O)[nH]c2=O)[C@H](O)[C@@H]1O,-11%,-9%,8,-1%,1%
O=C(COc1ccccc1)Nc1sc2c(c1C(=O)Nc1ccccc1Cl)CCCCC2,-3%,4%,x,x,x
O=C1C(=C(c2ccccc2)c2ccccc2)Nc2ccccc21,15µM*,13µM*,10,u,u
O=C1CC(c2ccccc2)CC(=O)C1CS(=O)(=O)c1ccccc1 (stereo unspecified),u,-20%,-13,-4%,2%
CC1(C)COC(c2cccc([N+](=O)[O-])c2)OC1,-2%,-10%,-8,18%,11%
CC(C)C1(c2ccsc2)NC(=O)NC1=O (stereo unspecified),-2%,3%,0,-4%,-2%
COc1cccc(N(C(=O)Cn2nnc(-c3ccc(Cl)cc3)n2)C(C(=O)NCC2CCCO2)c2ccc(C)cc2)c1 (stereo unspecified),21µM*,16µM*,-9,0%,5%
O=C(N/N=C1\C2CN3CCN(C2)CC1(c1ccccc1)C3)Nc1ccccc1,-18%,1%,6,17%,7%
COc1ccc(N2CCN(C(CNS(=O)(=O)c3ccc(OC)c(C)c3)c3ccco3)CC2)cc1 (stereo unspecified),23µM*,u,x,x,x
O=C(Nc1cc(Cl)ccc1Cl)C1CC(=O)N(c2ccccc2)C1 (stereo unspecified),-7%,-4%,-9,-19%,-10%
O=C(Cn1nc2c(cc1=O)CCCC2)Nc1ccccc1C(F)(F)F,-7%,1%,x,x,x
CCCC12CN3CC(CCC)(CN(C1)C3c1ccc(OC(C)C)cc1)C2=O (stereo unspecified),16µM*,u,x,x,x
CCOC(=O)c1[nH]cnc1C(=O)NC1CCN(C(=O)OC(C)(C)C)CC1,-16%,-5%,25,0%,-6%
C[C@H](O)[C@@H]1CN2CCc3c([nH]c4ccccc34)[C@@H]2C[C@@H]1N(C)C(=O)Nc1ccc(F)cc1,u,u,-14,-15%,-9%
CCOC(=O)/C=C1\CN(Cc2cc(OC)c(OC)c(OC)c2)S(=O)(=O)c2ccc(C(F)(F)F)cc21,12µM*,23µM*,-26,0%,-6%
COCCNC(=O)Cn1cc2c(n1)-c1c(oc(C(=O)N3CCCC3)c1C)CC2,-2%,-23%,x,x,x
Brc1ccc(C2NCCS2)cc1 (stereo unspecified),-2%,-3%,-13,15%,1%
SMILES,TDP1 cell noCPT,DT40 TDP1 CPT,IL-1B inflam inh,HT1080NT lethal,HT1080 IDH1KD tx
CS(=O)(=O)Nc1ccc(C2=NN(C(=O)c3ccccc3)C(c3cccs3)C2)cc1 (stereo unspecified),u,u,u,-10%,-10%
O=C(CSc1nc2ccccc2c(=O)n1CC1CCCO1)N1CCN(c2ccccc2)CC1 (stereo unspecified),23µM*,26µM*,0,u,-30%
COC(=O)c1ccc(NC(=S)NCCc2ccc(OC)cc2)cc1,3.7µM*,u,-21,-7%,-8%
O=c1c2ccccc2sn1-c1cccc(Cl)c1,2.3µM*,1.8µM*,-102*,-16%,u
CCN(CC)c1ccc(NC(=O)c2[nH]c(C)c(C(C)=O)c2C)c(C)c1,18µM*,23µM*,-11,2%,1%
COc1ccccc1N1CCN(c2nc3ccccn3c(=O)c2C=O)CC1,u,-16%,-20,0%,-4%
CCOC(=O)c1ccc(N2C(=O)c3[nH]nc(-c4ccc(OCC)cc4)c3C2c2ccc(OC)cc2OC)cc1 (stereo unspecified),18µM*,21µM*,x,x,x
O=C(NCCc1ccccc1)C1CCN(Cc2cc3ccccc3n2Cc2cccc(Cl)c2)CC1,21µM*,u,x,x,x
CCOC(=O)C1=C(C)N(C[C@@H]2CC[C@@H](Cc3ccc(-c4ccccc4)cc3)O2)C(=O)NC1c1ccc(SCc2ccco2)c([N+](=O)[O-])c1 (stereo partly specified),u,u,-16,-1%,-3%
O=C(C1CCCO1)N1CCN(S(=O)(=O)c2cc(C(F)(F)F)ccc2Cl)CC1 (stereo unspecified),-7%,-7%,18,0%,9%
Cc1ccc(Cn2c(CN3CCC(C(=O)NCCc4ccccc4)CC3)cc3ccccc32)cc1,16µM*,23µM*,x,x,x
CC(C)CN(C(=O)CCCSc1nc2ccccc2[nH]1)c1c(N)n(Cc2ccccc2)c(=O)[nH]c1=O,-2%,6%,-102*,-4%,-7%
COc1ccc(NC(=O)N(C)[C@H]2C[C@H]3c4[nH]c5ccc(-c6cccc(C)c6)cc5c4CCN3C[C@H]2[C@H](C)O)cc1,16µM*,u,-29,23µM*,u
CCNC(=O)c1cc2c(c(-c3cccc(-c4cccc(C(=O)N(C)C)c4)c3)n1)[C@@H](CCO)N(S(=O)C(C)(C)C)C2 (stereo partly specified),21µM*,u,-23,7%,5%
Cc1ccc(C(=O)N[C@H](C(=O)OCc2nnc(-c3ccccc3)o2)C(C)C)cc1,-19%,-32%,19,-5%,-4%
CC(=O)c1ccc(OCC(O)COc2ccc(C(C)=O)cc2)cc1,-26%,-23%,10,2%,-2%[9.24 µM]
COc1ccc(C2CC2/C(=N/O)c2ccccn2)cc1 (stereo unspecified),u,13µM*,2,-16%,-5%
Cc1cc(C)cc(NC(=O)c2sc3nc4n(c(=O)c3c2C)N=C(c2ccc(F)cc2)CS4)c1,-26%,-17%,x,x,x
Cn1nnc2c(N3CCN(Cc4ccccc4)CC3)ncnc21,16µM*,u,x,2%,14%
O=C(CCNC(=O)c1ccc(Cl)cc1)Nc1cccc(S(=O)(=O)N2CCCCCC2)c1,-22%,u,u,-11%,-15%
C[N+]1(C)CCC(=C2c3ccccc3CC(=O)c3sccc32)CC1,u,26µM*,-6,-21%,u
CCOC(=O)C1(CCOc2ccccc2)CCN(Cc2ccc(CO)o2)CC1,2.3µM*,8.2µM*,-17,-2%,-19%
